Source: PubChem BioAssay
Most compounds without a hit are left out; they make up all but 9.2% or so of the library.
ELG1 repair inh – blocks ELG1-dependent DNA repair in HEK293T cells | AID 504467 | HEK293T ELG1-luciferase reporter, luminescence, 16 h; DNA damage induced by 5-fluorouridine | hit rate 2.3% among 330,000 | Potency, µM (series often up to 46.1 µM), without a hit: at the top dose activity change, negative = inhibition, most hits filed as inhibitors; further: on the % scale 0 is the no-effect control and ±100 the full control effect; nearly all actives have a fitted effect of over 55% in size
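Reporter activity after DNA damage by 5-fluorouridine is monitored. Compound-treated cells incubate 16 hr at 37 °C, then ONE-Glo is added for 30 min before luminescence reading.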
Rab9 prom act – activators of Rab9 promoter | Huh7 Rab9 promoter-luciferase reporter, luminescence, 24 h | Potency, µM (titrated, usually from 9.22 µM), inactives show top-dose activation, negative = inhibition, usual class: activators | hit rate 2.8% among 320,000 | AID 485297; further: % of control where 0% means no effect; nearly all actives have a fitted effect of over 60% in size
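Luciferase signal after 10 min detection reagent at ambient indicates Rab9 promoter upregulation; stably transfected Huh7 cells were treated 24 h with compound in DMSO at 37 °C, 5% CO2.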
NPC1 prom act – activates the NPC1 promoter. Huh7 NPC1 promoter luciferase reporter, 24 h. Potency, µM (titrated, usually from 9.22 µM), for the others: at the top dose activation, usual class: activators. hit rate 2.4% among 320,000. AID 485313; further: % of control where 0% means no effect; nearly all actives have a fitted effect of over 60% in size
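Huh7 reporter cells (NPC1 promoter driving luciferase) are dosed with compound for 24 h at 37 °C, 5% CO2; luciferase detection reagent is then added and luminescence measured after 10 min at ambient temperature.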
FLuc modulator – counter-screen for miR-21 project: firefly luciferase inhibitors or activators. AID 588342. purified FLuc, Km substrates, luminescence inhibition. hit rate 6.9% among 360,000. Potency, µM (series often up to 57.5 µM), inactives show top-dose activity change, negative = inhibition, hits mostly inhibitors;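 further: plate controls were vehicle for no effect and reference inhibitor for full effect; nearly all actives have a fitted effect of over 55% in size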
Target sequence (P08659 whole entry, looked up): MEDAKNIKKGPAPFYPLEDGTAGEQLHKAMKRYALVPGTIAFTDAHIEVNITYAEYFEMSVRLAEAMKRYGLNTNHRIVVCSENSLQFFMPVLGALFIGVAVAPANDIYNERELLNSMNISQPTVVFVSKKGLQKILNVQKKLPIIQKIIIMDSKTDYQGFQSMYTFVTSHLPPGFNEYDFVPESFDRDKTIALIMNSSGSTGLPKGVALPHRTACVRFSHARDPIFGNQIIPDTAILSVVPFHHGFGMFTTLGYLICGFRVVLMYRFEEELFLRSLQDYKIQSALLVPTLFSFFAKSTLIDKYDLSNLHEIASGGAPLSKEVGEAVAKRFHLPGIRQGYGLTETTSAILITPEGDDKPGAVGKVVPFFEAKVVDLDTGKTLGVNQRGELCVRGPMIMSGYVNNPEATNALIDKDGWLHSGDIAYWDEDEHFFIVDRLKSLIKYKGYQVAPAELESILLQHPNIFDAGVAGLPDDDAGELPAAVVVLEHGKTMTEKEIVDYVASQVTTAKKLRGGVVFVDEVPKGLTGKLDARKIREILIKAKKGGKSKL
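Biochemical qHTS of compounds, final roughly 60 µM downward over six points, against 10 nM purified firefly luciferase using Km concentrations of substrates (10 uM D-luciferin, 10 uM ATP) in Tris acetate pH 7.5 buffer; luminescence output.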
SMN2 splice up – increases expression of the SMN2 splice variant. HEK293 SMN2-luciferase splicing reporter, luminescence, 30-36 h. Potency, µM (doses to about 46.1 µM), for inactives: at the top dose activity change, positive = activation, usual class: activators. hit rate 2.8% among 210,000; further: % of control where 0% means no effect; nearly all actives have a fitted effect of over 55% in size
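qHTS luciferase splicing reporter: luminescence rises when SMN2 exon 7 is included in transfected HEK293 cells. Compound exposure lasted 30-36 h at 37C, with 4.5 mM final sodium butyrate as control, followed by a ONE-Glo read.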
ELG1 genotoxic – induces genotoxicity in HEK293T cells with luciferase-tagged ELG1 | HEK293T ELG1-luciferase reporter, luminescence, 16 h | Potency, µM (titrated, usually from 46 µM), inactives show top-dose activity change, positive = activation, actives largely listed as activators | hit rate 1.3% among 330,000; further: % of control where 0% means no effect; nearly all actives have a fitted effect of over 60% in size
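DMSO vehicle served as control against compound-treated ELG1-luciferase HEK293T cells; exposure lasted 16 hr at 37 °C and 5% CO2, followed by ONE-Glo luminescence detection after 30 min.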
* marks the source's active call; other numbers are inactive results; ? = inconclusive; nt = no result shown; [ ] = another dose, or the depositor's remark. The call rests on the fitted dose curve; in most records, active means well fitted curve in the direction sought with a large enough effect; inconclusive means small, poorly fitted or top-dose-only effect, or another doubt; inactive means no such curve, though single readings can be large; an effect the other way counts as inactive or inconclusive. Potency means the concentration at half of the fitted maximal effect.

SMILES | ELG1 repair inh | Rab9 prom act | NPC1 prom act | FLuc modulator | SMN2 splice up | ELG1 genotoxic
O=C(Nc1cccc(S(=O)(=O)C(F)F)c1)c1ccc(Cl)c(S(=O)(=O)N2CCOCC2)c1 | 7.3µM* | -9% | -3% | -1% | -60% | -10%
Cc1nn(-c2nc3ccccc3s2)c(N)c1-c1ccccc1 | ? | 2.2µM* | 2.5µM* | 1.9µM* | 7.1µM* | ?
COC(=O)c1cn(C(=O)/C=C/c2ccc(OC)c(OC)c2)c2ccccc12 | -13% | -7% | -14% | -19% | -52% | -7%
Cc1ccc(-n2ncc3c(N4CCC(Cc5ccccc5)CC4)ncnc32)cc1 | nt | nt | nt | -13% | nt | nt
CC(C)n1cnc2cc(NC(=O)c3ccco3)ccc21 | ? | 1.8µM* | 1.1µM* | 11µM* | nt | ?
O=C1CCC(=O)N1c1ccc(-c2nc3sc4c(c3c(=O)o2)CCC4)cc1 | 0% | 2% | -3% | 21µM* | nt | -1%
CCC(=O)Nc1ccc2nc(C3CC3)n(Cc3ccccc3)c(=O)c2c1 | ? | 3.5µM* | ? | ? | ? | 8.2µM*
COc1ccccc1OC(C)C(=O)Nc1cccc(-c2nc3ccccc3s2)c1 (centres undefined) | nt | nt | nt | 11µM* | nt | nt
Cc1ccc(Cl)c2c(N=Nc3ccccc3)c(O)[nH]c12 | ? | ? | ? | 1.2µM* | nt | ?
O=C(Nc1ccc2nsnc2c1)c1cccs1 | ? | 17% | 23% | -19% | -6% | -4%
Cc1cccc(NC(=O)NNC(=O)c2cc(-c3ccccc3Cl)nc3ccccc23)c1 | -14% | -4% | 0% | 1% | -14% | -8%
Cc1nn(CC2CCCCC2)c(N)c1-c1ccccc1 | ? | ? | 29% | 17µM* | -13% | ?
COc1ccc(/C=C2\C(=O)ON=C2c2ccccc2)cc1OC | 26% | 2% | -1% | ? | nt | ?
CCOc1cc(N2CCOCC2)c(OCC)cc1NC(C)C(=O)N1CCC(C)CC1 (centres undefined) | 9.2µM* | -2% | -2% | 1% | nt | -4%
COc1cc(C2Nc3ccccc3C(=O)N2c2ccccc2)ccc1O (centres undefined) | ? | 29% | 27% | -8% | 13% | ?
CCOC(=O)C1=CNS(=O)(=O)NC1c1ccc(OC(C)=O)cc1 (centres undefined) | 6% | nt | nt | nt | nt | -2%
COc1ccccc1CCNC(=O)C1(c2cccs2)CCOCC1 | nt | nt | nt | 0% | nt | nt
COc1cc(NC(=O)Cc2ccccc2)nc(OC)n1 | 0% | 4% | 0% | -1% | nt | 5%
COc1ccc(NC(=O)c2cc3ccccc3cc2O)cc1 | ? | 2.2µM* | 2.2µM* | 0.95µM* | nt | ?
O=c1[nH]c(NCCO)nnc1Cc1ccccc1 | 9% | -1% | 1% | 1% | nt | -2%[9.26 µM]
O=S1(=O)N=C(Nc2ccc(N3CCOCC3)c(Cl)c2)c2ccccc21 | 6% | 3.5µM* | ? | 5.4µM* | 13µM* | ?
O=C(O)CS(=O)(=O)CC(=O)NCc1cccc(C(F)(F)F)c1 | 11% | -11% | 0% | 3% | 1% | -1%
COC(=O)CC1C2(C)CC34OC5(C)O[C@@]6(C7/C(=C(/OC)C(C)C)C(=O)OC(c8ccoc8)[C@@]7(C)C(OC(=O)C(C)C)C(OC)[C@]6(O5)[C@@]13C)C(OC)[C@]4(OC)C2OC(C)=O (some centres undefined) | nt | nt | nt | nt | -8% | nt
CC(=O)Nc1ccc(C(=O)COC(=O)C2CC2)c(F)c1 | ? | 24% | ? | 5.4µM* | nt | ?
COc1ccc(NC2=C(Cl)C(=O)N(CCc3ccccc3)C2=O)cc1 | 12% | 0% | 6% | 2.7µM* | 16µM* | 8%
COC(=O)Nc1ccc(S(=O)(=O)N2CCCC(C(=O)Nc3cccc4c3OCCO4)C2)cc1 (centres undefined) | 21µM* | -6% | -1% | 1% | 25% | -6%
Cc1ccccc1OCC(=O)Nc1nc2ccccc2[nH]1 | ? | 2.2µM* | ? | 3.4µM* | 18µM* | 24%
O=C(NCC(=O)N1CCN(S(=O)(=O)/C=C/c2ccccc2)CC1)c1ccccc1F | -4% | 0% | 0% | -3% | -5% | 0%
C[C@H](CO)N1C[C@H](C)[C@@H](CN(C)S(=O)(=O)c2ccccc2)Oc2ccc(NC(=O)NC3CCCCC3)cc2C1=O | -8% | nt | nt | nt | nt | -3%
CCCCCN(C(=O)CCC(=O)OC(C)C(=O)NC1CCCCC1)c1c(N)n(CCCC)c(=O)[nH]c1=O (centres undefined) | 3% | -5% | -1% | 3% | nt | -2%
